From PubChem
CYP2C9 act: CYP2C9 (human) activation; AID 1024; recombinant CYP2C9, luciferin-H conversion, luminescence; active compounds read high; factor 1 = untreated enzyme, 0 = blocked; hit rate 1.4% among 96,000; activation factor at 5 µM; P11712;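 active = activation factor of 2 or more for CYP2C9 at a 5 µM dose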
CYP2C9 inhib: human CYP2C9 inhibition; hit rate 20% among 96,000; CYP2C9 Supersomes, luciferin-H conversion, luminescence; inhibition, % at 5 µM; P11712;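 active = blocking of liver enzyme CYP2C9 beyond about 50% at 5 µM, limit read from the data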
CYP2C19 act: activators of human cytochrome P450 2C19; P33261; recombinant CYP2C19, luciferin-H EGE luminescence; active compounds read high; 0 = fully inhibited enzyme, 1 = untreated enzyme; activation factor at 5 µM; 96,000 tested, under 10 active; AID 1025;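 active = activation factor of at least 2 at 5 µM in the primary screen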
Target sequence (P33261 whole entry, looked up): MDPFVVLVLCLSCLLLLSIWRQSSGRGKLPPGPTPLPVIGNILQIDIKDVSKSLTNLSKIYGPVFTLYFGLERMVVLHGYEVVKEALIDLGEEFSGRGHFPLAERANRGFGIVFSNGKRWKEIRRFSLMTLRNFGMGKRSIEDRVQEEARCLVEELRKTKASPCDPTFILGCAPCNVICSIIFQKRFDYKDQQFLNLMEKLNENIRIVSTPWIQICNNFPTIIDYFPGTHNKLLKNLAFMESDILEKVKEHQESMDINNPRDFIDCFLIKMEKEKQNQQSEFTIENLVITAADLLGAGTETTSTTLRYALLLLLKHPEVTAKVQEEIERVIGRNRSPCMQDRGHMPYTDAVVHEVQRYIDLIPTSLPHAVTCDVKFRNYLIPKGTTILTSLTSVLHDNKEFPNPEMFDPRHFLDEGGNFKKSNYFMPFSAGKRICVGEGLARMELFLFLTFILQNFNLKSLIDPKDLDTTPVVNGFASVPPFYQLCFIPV
CYP2C19 inh: inhibitors of human CYP2C19. P33261. hit rate 21% among 96,000. AID 778. inhibition, % at 5 µM. CYP2C19 Supersomes, luciferin-H EGE luminescence, 30 min;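 active = CYP2C19 inhibition above a set limit at 5 µM in the primary screen, cut at about 50% in these data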
PLAP act: activators of human placental alkaline phosphatase. P05187. hit rate 1.2% among 96,000. purified PLAP enzyme, luminescent substrate read-out; active compounds read high. activation fold at 20 µM; in the data active = activation fold above about 2
Hits are given with their value. Rows were chosen to be rich in hits. Some 31% of all compounds tested hit in one or more screens of this group.

For Cc1cc2c(ncn2C(C)C)c(N)c1C the results were CYP2C9 act inactive, CYP2C9 inhib inactive, CYP2C19 act inactive, CYP2C19 inh inactive and PLAP act inactive.
O=S(=O)(CCSc1ccccn1)c1nc2ccccc2s1 was read as CYP2C9 act inactive, CYP2C9 inhib inactive, CYP2C19 act inactive, CYP2C19 inh inactive and PLAP act inactive.
For CC(NS(=O)(=O)c1ccc(F)cc1)C(=O)NCc1ccncc1 (stereo not given) the results were CYP2C9 act inactive, CYP2C9 inhib 65, CYP2C19 act inactive, CYP2C19 inh 94 and PLAP act inactive.
`O=C(/C=C/c1cccs1)c1ccc(NC(=O)c2cccc(Br)c2)cc1` gave CYP2C9 act inactive, CYP2C9 inhib inactive, CYP2C19 act inactive, CYP2C19 inh inactive and PLAP act inactive.
CCCc1cc2c(cc1NC(=O)c1ccccc1C)OCO2 was read as CYP2C9 act inactive, CYP2C9 inhib inactive, CYP2C19 act inactive, CYP2C19 inh 95 and PLAP act inactive.
Screening O=C(c1ccccc1)c1ncc(C(F)(F)F)cc1Cl returned CYP2C9 act inactive, CYP2C9 inhib inactive, CYP2C19 act inactive, CYP2C19 inh 65 and PLAP act inactive.
For CCOc1ccc2nc(SCC(=O)N3CCCc4ccccc43)sc2c1 the results were CYP2C9 act inactive, CYP2C9 inhib inactive, CYP2C19 act inactive, CYP2C19 inh inactive and PLAP act inactive.
CCCCNC(c1ccccc1)c1ccncc1 (stereo not given) was read as CYP2C9 act inactive, CYP2C9 inhib inactive, CYP2C19 act inactive, CYP2C19 inh 70 and PLAP act inactive.
For CC(C)NCCOCCSc1ccc(Cl)cc1 the results were CYP2C9 act inactive, CYP2C9 inhib inactive, CYP2C19 act inactive, CYP2C19 inh inactive and PLAP act inactive.
For CC(C)C1N(c2ccccc2)C(N)=C(C#N)C1(C#N)C#N (stereo not given) the results were CYP2C9 act inactive, CYP2C9 inhib inactive, CYP2C19 act inactive, CYP2C19 inh inactive and PLAP act inactive.
`CCOC(=O)N1CCN(C(=O)CSCC(=O)Nc2nc(-c3ccc(C)cc3)cs2)CC1` gave CYP2C9 act inactive, CYP2C9 inhib inactive, CYP2C19 act inactive, CYP2C19 inh inactive and PLAP act inactive.
For CCOc1ccc(C(=O)N(Cc2ccc(OC)cc2)Cc2cc3cc(OC)ccc3[nH]c2=O)cc1 the results were CYP2C9 act inactive, CYP2C9 inhib inactive, CYP2C19 act inactive, CYP2C19 inh inactive and PLAP act inactive.
For O=C(CCCCn1c(=O)c2ccccc2n(CC(=O)NC2CCCC2)c1=O)NC1CCCC1 the results were CYP2C9 act inactive, CYP2C9 inhib 62, CYP2C19 act inactive, CYP2C19 inh inactive and PLAP act inactive.
COC(=O)c1sc2cc(C(F)(F)F)cnc2c1-c1ccccc1 was read as CYP2C9 act inactive, CYP2C9 inhib 59, CYP2C19 act inactive, CYP2C19 inh inactive and PLAP act inactive.
`O=C(C1CCN(C2CC(=O)N(Cc3ccccc3)C2=O)CC1)N1CCCCCC1` (stereo not given) gave CYP2C9 act inactive, CYP2C9 inhib inactive, CYP2C19 act inactive, CYP2C19 inh inactive and PLAP act 2.
CNC(=S)N1N=C(c2ccc(Br)cc2)CC1c1ccc(Br)cc1 (stereo not given) was read as CYP2C9 act inactive, CYP2C9 inhib 95, CYP2C19 act inactive, CYP2C19 inh 98 and PLAP act inactive.
For O=C1CSC(c2ccc3c(c2)OCO3)N1c1ccc(Oc2ccccc2)cc1 (stereo not given) the results were CYP2C9 act inactive, CYP2C9 inhib 60, CYP2C19 act inactive, CYP2C19 inh inactive and PLAP act inactive.
For CCOc1ccccc1OCc1nn2c(COc3ccccc3)nnc2s1 the results were CYP2C9 act inactive, CYP2C9 inhib inactive, CYP2C19 act inactive, CYP2C19 inh inactive and PLAP act inactive.
Screening COC(=O)c1cc(-c2ccccc2)n(CC(=O)O)c1C returned CYP2C9 act inactive, CYP2C9 inhib inactive, CYP2C19 act inactive, CYP2C19 inh inactive and PLAP act inactive.
`CCOC(=O)c1cnc(SC)nc1Oc1cccc(NS(=O)(=O)c2ccc(C)cc2)c1` gave CYP2C9 act inactive, CYP2C9 inhib 81, CYP2C19 act inactive, CYP2C19 inh inactive and PLAP act inactive.
`O=C(CSc1ncn(-c2ccccc2)n1)NCc1ccccc1` gave CYP2C9 act inactive, CYP2C9 inhib inactive, CYP2C19 act inactive, CYP2C19 inh inactive and PLAP act inactive.
`CN(C)CCCN1C(=O)c2oc3ccc(F)cc3c(=O)c2C1c1cccnc1` (stereo not given) gave CYP2C9 act inactive, CYP2C9 inhib inactive, CYP2C19 act inactive, CYP2C19 inh inactive and PLAP act inactive.
`CCN(CC)C(=O)CSC1=Nc2ccccc2C2=NC(c3ccccc3)C(=O)N12` (stereo not given) gave CYP2C9 act inactive, CYP2C9 inhib 61, CYP2C19 act inactive, CYP2C19 inh inactive and PLAP act inactive.
For Cc1cc(C)c(C(N)=O)c(SCC(=O)c2ccc(Cl)cc2)n1 the results were CYP2C9 act inactive, CYP2C9 inhib inactive, CYP2C19 act inactive, CYP2C19 inh inactive and PLAP act inactive.
